Drawing on PubChem BioAssay (NCATS), this text covers Potency for 15 compounds.

Assay in all cases: Primary qHTS to identify gynecologic anti-cancer compounds using libraries of approved drugs and bioactive compounds (AID 1345084); also: nearly all actives have a fitted effect of over 55% in size
One test relates to C33A. The note with it: Gynecologic cancer cell panel viability, ATPlite luminescence, 48 h; series mostly up to 57.5 µM. The essentials: (§1)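 Five-concentration response, 48 h; readout is ATP-driven luciferase luminescence.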
For the next test, the system named is CAOV3. The note with it: Gynecologic cancer cell panel viability, ATPlite luminescence, 48 h; series mostly up to 57.5 µM. The essentials: as §1
For orientation: ATP-based viability assays read luminescence as a measure of living cells.

The next test has as its system CASKI. The note with it: Gynecologic cancer cell panel viability, ATPlite luminescence, 48 h; series mostly up to 57.5 µM. The essentials:
as §1

The next test has as its system Es-2. The note with it: Gynecologic cancer cell panel viability, ATPlite luminescence, 48 h; series mostly up to 57.5 µM. The gist of the method: as §1
The test system of another test is HeLa. The note with it: Gynecologic cancer cell panel viability, ATPlite luminescence, 48 h; series mostly up to 57.5 µM. The gist of the method: as §1
The test system of a further test is Hek293T. Particulars: Gynecologic cancer cell panel viability, ATPlite luminescence, 48 h, control line for the selectivity index; series mostly up to 57.5 µM. The gist of the method:
as §1

In a further test the test system is JEG-3. The note with it: Gynecologic cancer cell panel viability, ATPlite luminescence, 48 h; series mostly up to 57.5 µM. The essentials: as §1
The test system of a further test is OV90. The note with it: Gynecologic cancer cell panel viability, ATPlite luminescence, 48 h; series mostly up to 57.5 µM. The gist of the method: as §1
A further test concerns PA-1. The note with it: Gynecologic cancer cell panel viability, ATPlite luminescence, 48 h; series mostly up to 57.5 µM. The essentials:
as §1

In a further test the test system is Tov-21-G. The note with it: Gynecologic cancer cell panel viability, ATPlite luminescence, 48 h; series mostly up to 57.5 µM. The gist of the method:
as §1

A further test deals with Tov112D. The note with it: Gynecologic cancer cell panel viability, ATPlite luminescence, 48 h; series mostly up to 57.5 µM. The essentials: as §1
Another test concerns SKOV3. The note with it: Gynecologic cancer cell panel viability, ATPlite luminescence, 48 h; series mostly up to 57.5 µM. The essentials: as §1

Results filed as inconclusive are left out. Values without a mark were called inactive. Calls of active or inactive are those of the source. Calls follow the shape of the dose curve; as a rule, active = well fitted cell-killing curve with a large enough effect; inconclusive = small, poorly fitted or top-dose-only effect, or effect the other way; inactive = flat fitted curve, though single readings scatter.
Potency is read from the fitted curve at half-maximal effect.

As to `CC(C)(C(=O)NCC(F)(F)C(F)(F)F)C(=O)NC1C(=O)Nc2ccccc2-c2ccccc21` (configuration not stated), the Potency entry in the test on C33A, in the test on CAOV3, with CASKI, in the test on Es-2, in the test on HeLa and in the test with Hek293T was “inactive” each time. The Potency entry in the test on JEG-3, in the test on OV90, in the test with PA-1, with Tov-21-G and in the test with Tov112D was “inactive” in each case.
For `C=CC1(C)C=C2C(=O)OC(=O)C3=C(CCCC3(C)C)C2(O)CC1` (configuration not stated), the Potency result in the test on C33A, with CAOV3, with CASKI, with Es-2, in the test with HeLa and with Hek293T was “inactive” in each case. In addition, the Potency result in the test on JEG-3, with OV90, with PA-1, in the test with SKOV3, in the test on Tov-21-G and with Tov112D was “inactive” throughout.
As to `CC[C@H]1OC(=O)[C@](C)(F)C(=O)[C@H](C)[C@@H](O[C@@H]2O[C@H](C)C[C@H](N(C)C)[C@H]2O)[C@](C)(OC)C[C@@H](C)C(=O)[C@@H](C)[C@H]2N(CCCCn3cc(-c4cccc(N)c4)nn3)C(=O)O[C@]12C`, the Potency entry in the test with C33A, in the test on CAOV3, in the test with CASKI, in the test on Es-2, with HeLa and in the test with Hek293T was “inactive” throughout. Besides, the Potency entry with JEG-3, with OV90, in the test with PA-1, in the test on SKOV3 and in the test with Tov112D was “inactive” throughout.
Consider `COc1ccc(CNC(=O)c2sc3nc(C)cc(C)c3c2N)cc1`, for which the Potency entry with C33A, in the test with CAOV3, in the test on CASKI, with Es-2, in the test on HeLa and with Hek293T was “inactive” in each case. Further, the Potency entry in the test with JEG-3, with OV90, in the test on PA-1, with Tov-21-G and in the test with Tov112D was “inactive” throughout.
`COC1C(=O)CCC2(CO2)C1(O)C1(C)OC1CC=C(C)C` (configuration not stated): the Potency entry in the test on C33A, with CAOV3, in the test with CASKI, in the test on Es-2, in the test on HeLa and in the test with Hek293T was “inactive” each time. Also, the Potency entry with JEG-3, in the test with OV90, in the test on PA-1, in the test with SKOV3 and in the test on Tov112D was “inactive” in each case.
Regarding `C=CC1C(OC2OC(CO)C(O)C(O)C2O)OC=C(C(=O)OC)C1CC1CC(=O)CC(CCc2ccc(O)cc2)O1` (configuration not stated), the Potency result in the test with C33A, with CAOV3, with CASKI, with Es-2, in the test on HeLa and in the test with Hek293T was “inactive” each time. In addition, the Potency result in the test with JEG-3, with OV90, with PA-1, in the test on SKOV3 and with Tov112D was “inactive” in each case.
Take `NCc1c[nH]c(=S)n1[C@@H]1CCc2c(F)cc(F)cc2C1`: the Potency entry in the test on C33A, in the test with CAOV3, with CASKI, with Es-2, with HeLa and in the test with Hek293T was “inactive” throughout. Further, the Potency result in the test with JEG-3, with OV90, with PA-1, in the test on Tov-21-G and in the test with Tov112D was “inactive” throughout.
`NC(=O)[C@H](O[C@@H]1O[C@H](CO)[C@@H](O)[C@H](O)[C@H]1O)c1ccccc1`: the Potency result in the test with C33A, in the test with CAOV3, in the test on CASKI, with Es-2, in the test with HeLa and in the test on Hek293T was “inactive” throughout. Further, the Potency entry in the test with JEG-3, in the test with OV90, in the test on PA-1, in the test on Tov-21-G and with Tov112D was “inactive” throughout.
Take `O=C(CC(c1ccccc1)c1ccccc1)N1CCN(C(c2ccccc2)c2ccccc2)CC1`: the Potency result in the test with C33A, with CAOV3, in the test on CASKI, in the test on Es-2, with HeLa and with Hek293T was “inactive” each time. The Potency entry in the test with JEG-3, in the test with OV90, in the test on PA-1, in the test with SKOV3, in the test with Tov-21-G and with Tov112D was “inactive” each time.
With `O=C(Nc1ccccc1)N1CCN(Cc2ccc3ccccc3n2)CC1`, the Potency entry in the test on C33A, in the test on CAOV3, in the test with CASKI, with Es-2, with HeLa and with Hek293T was “inactive” in each case. The Potency entry with JEG-3, in the test with OV90, with PA-1, with Tov-21-G and in the test on Tov112D was “inactive” each time.
For the compound `CCCCOC(=O)NC(=O)C1c2ccccc2Oc2ccccc21`, the Potency entry in the test on C33A, with CAOV3, in the test with CASKI, in the test on Es-2, with HeLa and in the test on Hek293T was “inactive” in each case. The Potency result with JEG-3, with OV90, in the test on PA-1, in the test with Tov-21-G and in the test on Tov112D was “inactive” each time.
Regarding `C=C[C@@](C)(O)CC/C=C(\C)C(=O)O[C@@H]1[C@@H]2O[C@]2(C)[C@H]2[C@H](O[C@@H]3O[C@H](CO)[C@@H](O)[C@H](O)[C@H]3O)OC=C[C@@]12O`, the Potency entry in the test on C33A, in the test with CAOV3, in the test on CASKI, in the test on Es-2, in the test with HeLa and with Hek293T was “inactive” each time. Also, the Potency entry with JEG-3, with OV90, with PA-1, with Tov-21-G and with Tov112D was “inactive” throughout.
In the case of `COc1ccc(C2=N[C@@H](c3ccc(Cl)cc3)[C@@H](c3ccc(Cl)cc3)N2C(=O)N2CCNC(=O)C2)c(OC(C)C)c1`, the Potency result with C33A, in the test on CAOV3, in the test with CASKI, in the test with Es-2, in the test with HeLa and in the test with Hek293T was “inactive” throughout. In addition, the Potency entry in the test on JEG-3, in the test on OV90, in the test on SKOV3 and in the test with Tov112D was “inactive” throughout. Moreover, the Potency in the test on PA-1 is 14.1 µM (active).
As for `O=C1OCC(c2ccccc2)=C1Cc1ccccc1`, the Potency entry with C33A, in the test on CAOV3, with CASKI, in the test with Es-2, with HeLa and in the test on Hek293T was “inactive” each time. Also, the Potency result with JEG-3, in the test on OV90, with PA-1, with Tov-21-G and in the test on Tov112D was “inactive” in each case.
Consider `CC1(C)C=CN2C(=O)C3=CCCN3C(=O)[C@@H]2C[C@@]12Nc1ccccc1C2=O`, for which the Potency entry in the test on C33A, in the test with CAOV3, in the test on CASKI, with Es-2, in the test on HeLa and in the test with Hek293T was “inactive” throughout. Also, the Potency result in the test on JEG-3, in the test with OV90, in the test on PA-1, in the test on Tov-21-G and in the test on Tov112D was “inactive” in each case.
